High-throughput results (PubChem BioAssay)
Most compounds without a hit are left out; they make up all but 9.5% or so of the library.
HPGD inh = blocks human HPGD enzyme activity; 4.3% of 150,000 active; purified HPGD, NADH fluorescence kinetic, PGE2 substrate; AID 894; Potency, µM, for inactives: top-dose activity change, negative = inhibition, hits mostly inhibitors; P15428; active means well fitted inhibition curve with a large enough effect, not every such curve was filed as active; inconclusive means small, poorly fitted or top-dose-only effect, or another doubt; inactive means no such curve, though single readings can be large or run the other way
Target sequence (P15428 whole entry, looked up): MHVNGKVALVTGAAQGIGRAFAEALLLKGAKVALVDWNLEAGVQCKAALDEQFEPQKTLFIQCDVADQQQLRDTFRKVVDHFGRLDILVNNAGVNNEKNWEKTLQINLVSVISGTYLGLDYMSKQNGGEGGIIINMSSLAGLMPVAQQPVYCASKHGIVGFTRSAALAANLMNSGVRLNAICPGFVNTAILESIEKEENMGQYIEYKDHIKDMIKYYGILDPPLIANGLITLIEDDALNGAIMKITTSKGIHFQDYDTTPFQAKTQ
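20 nM HPGD preincubated 15 min at room temperature with compound in 50 mM Tris-HCl pH 8, 0.01% Tween 20. Started with 1 mM NAD+ and 30 uM prostaglandin E2; NADH fluorescence (360/450 nm) read 5 times over 30-s intervals, last minus first.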
ALDH1A1 inh = blocks purified human ALDH1A1 activity; 7.3% of 220,000 active; Purified ALDH1A1, NADH fluorescence, propionaldehyde substrate; P00352; Potency, µM (titrated, usually from 75.3 µM), without a hit: at the highest dose activity, negative = inhibition, usual class: inhibitors; active means well fitted inhibition curve with a large enough effect, not every such curve was filed as active; inconclusive means small, poorly fitted or top-dose-only effect, or another doubt; inactive means no such curve, though single readings can be large or run the other way;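 further: plate controls were no enzyme wells and a reference inhibitor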
NPSR antag = antagonists of human neuropeptide S receptor cAMP signaling | AID 1461 | Potency, µM (highest dose often 38.3 µM), for the others: at the highest dose activity change, negative = inhibition, actives largely listed as inhibitors | 1% of 220,000 active | Q6W5P4 | CHO-NPSR cells, cAMP TR-FRET, antagonist mode; further: nearly all actives have a fitted effect of over 50% in size
Tau ThT inhib = inhibitors of human tau fibril formation, thioflavin T binding; P10636; recombinant tau K18 P301L, heparin-induced fibrillization, ThT fluorescence; Potency, µM (highest dose often 57.4 µM), without a hit: at the highest dose activity, negative = inhibition, hits mostly inhibitors; 2.1% of 270,000 active; further: nearly all actives have a fitted effect of over 55% in size
Target sequence (P10636 561-689 P618L limits assumed): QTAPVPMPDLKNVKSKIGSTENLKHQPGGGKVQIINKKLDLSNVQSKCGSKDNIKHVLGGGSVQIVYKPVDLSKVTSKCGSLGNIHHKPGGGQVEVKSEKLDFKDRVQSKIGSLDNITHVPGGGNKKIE
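Heparin-induced fibrillization of the P301L-mutant K18 repeat-domain fragment of human tau was followed by ThT binding in quantitative high-throughput format.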
Tau FP inhib = tau fibrillization inhibition (FP); 0.39% of 280,000 active; K18 P301L tau heparin fibrillization, Alexa594 FP, 6 h; AID 1468; Potency, µM (titrated, usually from 57.7 µM), for inactives: top-dose activity, negative = inhibition, usual class: inhibitors; P10636; further: nearly all actives have a fitted effect of over 55% in size
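Human K18 P301L fragment (15 uM unlabeled plus 0.24 uM Alexa 594-labeled) in 100 mM sodium acetate pH 7 with compound, aggregation induced by 20 uM heparin for 6 hr at 37 C. ThT (30 uM) added for 1 hr, then Alexa 594 FP read.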
Tau fluor counter = counter-screen for tau fibril formation inhibitors. tau K18 P301L Alexa594 fluorescence, heparin fibrillization. Potency, µM (top dose mostly 57.7 µM), inactives show at the highest dose activity change, negative = decrease. 0.93% of 280,000 active. AID 1463; further: nearly all actives have a fitted effect of over 55% in size
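Human tau K18 P301L (15 uM unlabeled, 0.24 uM Alexa 594-labeled) in 100 mM sodium acetate pH 7 with 20 uM heparin, 6 hr at 37 C. ThT 30 uM added, 1 hr ambient; Alexa 594 FP and total fluorescence read at 555/632 nm.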
* hit, by the source's call; [ ] = remark or other dose. Unless noted, the call rests on the fitted dose curve; in most records, active means well fitted curve in the direction sought with a large enough effect; inconclusive means small, poorly fitted or top-dose-only effect, or another doubt; inactive means no such curve, though single readings can be large; an effect the other way counts as inactive or inconclusive. Unless noted, on the % scale 0 is the no-effect control and ±100 the full control effect; potency means the concentration at half of the fitted maximal effect.

`Cc1c(C(=O)c2ccc(N(C)C)cc2)c2ccccn2c1CCC#N` gave ALDH1A1 inh 16µM*, NPSR antag -25%, Tau ThT inhib -20%, Tau FP inhib 2% and Tau fluor counter -27%.
For O=S(=O)(N/N=C/c1ccc2c(c1)OCCO2)c1ccc(Cl)cc1 the results were HPGD inh -16%, ALDH1A1 inh -6%, NPSR antag -5%[46.1 µM], Tau ThT inhib -8%, Tau FP inhib -2% and Tau fluor counter -14%.
COC(=O)c1ccccc1NC(=S)NC(=O)COc1ccccc1 was read as HPGD inh -15%, ALDH1A1 inh inconclusive, NPSR antag -21%[46.1 µM], Tau ThT inhib inconclusive, Tau FP inhib -2% and Tau fluor counter -21%.
Cc1cc(NC(=O)C2CCCC2)nc2c1c(=O)oc1ccccc12 was read as HPGD inh -20%, ALDH1A1 inh 14µM*, NPSR antag -14%[46.1 µM], Tau ThT inhib -8%, Tau FP inhib -10% and Tau fluor counter -28%.
Screening COc1ccc(CCNC(=O)CCc2c(C)c3cc4c(C)coc4c(C)c3oc2=O)cc1OC returned Tau ThT inhib -11%, Tau FP inhib -5% and Tau fluor counter 1%.
CCOc1ccccc1NC(=O)Cn1nc2c3cc(F)ccc3n(Cc3cccc(C)c3)cc-2c1=O was read as Tau ThT inhib inconclusive, Tau FP inhib 1% and Tau fluor counter -11%.
Cc1ccc(-n2nnnc2SCC(=O)Nc2sccc2C#N)cc1 was read as HPGD inh -12%, ALDH1A1 inh 1%, NPSR antag -12%, Tau ThT inhib -1%, Tau FP inhib 1% and Tau fluor counter -4%.
`Clc1ccc2nc(-c3cccs3)c(Nc3ccc4c(c3)OCCO4)n2c1` gave Tau ThT inhib 1%, Tau FP inhib 10% and Tau fluor counter inconclusive.
`O=C(c1ccc(F)cc1F)C1CCN(c2ccc([N+](=O)[O-])cn2)CC1` gave ALDH1A1 inh 20µM*, NPSR antag 44%, Tau ThT inhib inconclusive, Tau FP inhib -7% and Tau fluor counter inconclusive.
Nc1cc(=O)nc(SCC(=O)Nc2ccc(F)cc2)n1-c1cccc(Cl)c1 was read as Tau ThT inhib -5%, Tau FP inhib 0% and Tau fluor counter -9%.
Screening O=C(O)c1ccc(N/N=C/c2ccc3nccnc3c2)cc1 returned ALDH1A1 inh -4%, NPSR antag inconclusive, Tau ThT inhib 3.5µM*, Tau FP inhib -4% and Tau fluor counter -19%.
Screening Cc1ccc(S(=O)(=O)Nc2ccc(NC(=O)Nc3ccc(F)cc3F)cc2)cc1 returned HPGD inh -12%, ALDH1A1 inh -7%, NPSR antag -39%, Tau ThT inhib -5%, Tau FP inhib inconclusive and Tau fluor counter 11µM*[quencher].
Cc1oc2ncn(CC(C)C)c(=O)c2c1C(=O)NC(C)c1ccccc1 (stereo not drawn) was read as Tau ThT inhib -15%, Tau FP inhib -8% and Tau fluor counter -26%.
Screening CCCCCC[n+]1c(-c2ccccc2)csc1Nc1ccccc1 returned HPGD inh -5%, ALDH1A1 inh -9%, NPSR antag -4%[46.1 µM], Tau ThT inhib -9%, Tau FP inhib 6% and Tau fluor counter -13%.
O=S(=O)(c1ccccc1)N1CCC2(CC1)CN(c1ccncc1)C2 was read as HPGD inh -27% and ALDH1A1 inh -8%.
`CC(=O)Nc1ccc(NS(C)(=O)=O)cc1` gave HPGD inh -5%, ALDH1A1 inh 10%, NPSR antag -1%[46.1 µM], Tau ThT inhib -6%, Tau FP inhib -11% and Tau fluor counter -12%.
Screening O=C(/C=C/c1ccc2c(c1)OCO2)Nc1nc(-c2ccccc2)cs1 returned HPGD inh inconclusive, ALDH1A1 inh -4%, NPSR antag -10%[46.1 µM], Tau ThT inhib inconclusive, Tau FP inhib -12% and Tau fluor counter inconclusive.
